Potency and outcome data for 8 compounds are collected here from PubChem BioAssay (Tox21).

Molecules are shown by their SMILES. Values without a mark were called inactive. Results filed as inconclusive are left out. Calls of active or inactive are those of the source. Unless noted, calls follow the shape of the full dose curve.

Assay [1] in a line: Nuclear factor erythroid 2-related factor 2/antioxidant responsive element (Nrf2/ARE) small molecule agonists: luciferase reporter gene qHTS assay in human keratinocytes (AID 1919969). Also: nearly all actives have a fitted effect of over 35% in size. Also: potency is read from the fitted curve at half-maximal effect.
Assay [2] addresses Gonadotropin-releasing hormone receptor (Homo sapiens) (UniProt P30968). As to the kind of experiment: Human gonadotropin-releasing hormone receptor (GnRHR) small molecule agonists, calcium flux assay in GnRHR-HEK293 cells (AID 1920063). Also: nearly all actives have a fitted effect of over 35% in size. In a few lines:
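We seeded human GnRHR-expressing HEK293 cells for 18 hours, loaded them with calcium dye for an hour at 37 C, added test compounds, and recorded fluorescence intensity kinetically for three minutes.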
(In general: Calcium assays in cells follow changes in intracellular calcium, usually with a dye or a luminescent sensor.)

Assay [3] has as its target KiSS-1 receptor (Homo sapiens) (UniProt Q969F8). As to the kind of experiment: Human kisspeptin (KISS1R) small molecule agonists, calcium flux assay in KISS1R-HEK293 cells (AID 1920064; active = well fitted activation curve with a large enough effect in the repeat runs). In a few lines: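 Kinetic calcium assay, 1 s sampling over 3 min at Ex/Em 480/540, in HEK293 cells engineered with human KISS1R; compounds delivered in DMSO after 1 h dye loading.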
The nature of assay [4]: G protein-coupled receptor (GPCR) small molecule agonists, calcium flux assay: HEK293 wild type cell line counter screen (AID 1920065). In a few lines: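 Calcium-sensitive dye, loaded 1 h at 37 C into cells cultured 18 h, reports compound-evoked calcium release as fluorescence (Ex/Em 480/540), measured over 3 min. Agonist mode; 15-point titrations, triplicate.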
Assay [5] is described as follows: p53 small molecule agonists, cell-based qHTS assay with human liver microsomes (AID 1963577). In a few lines: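 Compounds act here after metabolic activation: human liver microsomes and NADPH, both at 0.5 mg/mL final, were co-added to p53RE-bla cells. Incubation ran 16 h at 37 C, followed by LiveBLAzer detection.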
On the technique in general: In qHTS, concentration-response curves come from the screen itself.

The nature of assay [6]: p53 small molecule agonists, cell-based qHTS assay with rat liver microsomes (AID 1963578). In a few lines:
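Read-out is beta-lactamase reporter fluorescence (LiveBLAzer, 2 h, room temperature, dark) in p53RE-bla cells treated 16 h at 37 C with compound, rat liver microsomes and NADPH, both 0.5 mg/mL final.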

A short description of assay [7]: p53 small molecule agonists, cell-based qHTS assay with human liver microsomes: qHTS cell viability counter screen (AID 1963579). Also: nearly all actives have a fitted effect of over 45% in size. In a few lines: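 Cells carrying the p53 response-element beta-lactamase reporter are treated for 16 h at 37 C with test compounds in the presence of human liver microsomes and NADPH (both 0.5 mg/mL final); ATP-based CellTiter-Glo luminescence then reports viability.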

A short description of assay [8]: p53 small molecule agonists, cell-based qHTS assay with rat liver microsomes: qHTS cell viability counter screen (AID 1963580). Also: nearly all actives have a fitted effect of over 45% in size. In a few lines:
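p53RE-bla HCT-116 cells (4,000/well) rested 5 h at 37 C, then given Tox21 compounds in DMSO with rat liver microsomes (0.5 mg/mL final) plus NADPH (0.5 mg/mL final) for 16 h at 37 C. Viability read by CellTiter-Glo luminescence after 30 min at room temperature.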

Assay [9] can be described thus: p53 small molecule agonists, cell-based qHTS assay (AID 1963582; active = well fitted activation curve with a large enough effect in the signal ratio in the repeat runs, not every such curve was filed as active; the % refers to the signal ratio). In a few lines:
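In this cell-based concentration-response screen, a p53 response element drives beta-lactamase; cells received DMSO-borne compounds after 5 h culture and were incubated a further 16 h before FRET substrate development.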

Assay [10] addresses 5-hydroxytryptamine receptor 2A (Homo sapiens) (UniProt P28223). The experiment in a line: 5-hydroxytryptamine receptor 2A (HTR2A) small molecule antagonists, cell-based qHTS assay (AID 1963586). Also: nearly all actives have a fitted effect of over 45% in size. Also: potency is read from the fitted curve at half-maximal effect. In a few lines: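 Antagonist-mode intracellular calcium assay: DOI (4 nM) added after 5 min compound pre-incubation at room temperature to dye-loaded HTR2A-CHO cells. Fluorescence followed for 3 min, sampled every second.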

For assay [11] the target is unchanged. The experiment in a line: 5-hydroxytryptamine receptor 2A (HTR2A) small molecule agonists, cell-based qHTS assay (AID 1963587). Also: nearly all actives have a fitted effect of over 30% in size. In a few lines:
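HTR2A-CHO cells, plated 18 h at 37 C/5% CO2, dye-loaded 1 h at 37 C; compounds in DMSO added by pin tool (agonist mode). Intracellular calcium flux read as kinetic fluorescence on FDSS over 2 min at 1 s intervals.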

Assay [12] deals with Muscarinic acetylcholine receptor M1 (Homo sapiens) (UniProt P11229). As to the kind of experiment: Cholinergic receptor muscarinic 1 (CHRM1) small molecule antagonists, cell-based qHTS assay (AID 1963588). Also: nearly all actives have a fitted effect of over 40% in size. Also: potency is read from the fitted curve at half-maximal effect. In a few lines: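 CHRM1-CHO calcium-flux assay, antagonist mode. Cells were seeded 18 h, dye-loaded 1 h at 37 C and given compound for 5 min at RT, then acetylcholine was added at 50nM. FDSS fluorescence was read 3 min; 15 concentrations, three runs.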
Muscarinic acetylcholine receptor M1 (Homo sapiens), sequence (P11229 whole entry, looked up): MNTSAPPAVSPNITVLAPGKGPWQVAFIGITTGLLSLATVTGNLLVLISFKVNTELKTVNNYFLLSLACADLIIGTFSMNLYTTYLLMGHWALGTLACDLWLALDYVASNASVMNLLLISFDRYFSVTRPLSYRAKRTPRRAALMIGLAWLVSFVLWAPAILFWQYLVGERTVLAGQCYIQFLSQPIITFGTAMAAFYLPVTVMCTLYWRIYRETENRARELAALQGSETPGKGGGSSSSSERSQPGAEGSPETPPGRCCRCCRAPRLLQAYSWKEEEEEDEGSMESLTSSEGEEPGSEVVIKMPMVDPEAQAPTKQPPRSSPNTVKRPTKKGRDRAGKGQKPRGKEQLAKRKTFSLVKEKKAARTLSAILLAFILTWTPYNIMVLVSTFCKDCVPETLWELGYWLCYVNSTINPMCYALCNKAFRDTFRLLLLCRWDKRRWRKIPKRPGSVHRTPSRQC

Assay [13] has the same target. The experiment in a line: Cholinergic receptor muscarinic 1 (CHRM1) small molecule agonists, cell-based qHTS assay (AID 1963589). Also: nearly all actives have a fitted effect of over 35% in size. In a few lines:
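Measures agonist-induced intracellular calcium rise. Stable human CHRM1 CHO line, 1 h dye load at 37 C, compounds from DMSO, kinetic fluorescence read.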

Assay [14] concerns the target Beta-2 adrenergic receptor (Homo sapiens) (UniProt P07550). As to the kind of experiment: Adrenergic beta2 receptor (ADRB2) small molecule antagonists, cell-based qHTS assay (AID 1963592). Also: series mostly up to about 92 µM; nearly all actives have a fitted effect of over 50% in size. In a few lines:
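Cells (CHO, stable ADRB2 overexpression) incubated 18-20hr at 37C; compounds added from DMSO; agonist mix (1nM isoproterenol, 100uM IBMX, 25uM Ro-20-1724) added; 0.5hr RT; d2-cAMP and anti-cAMP-cryptate added; 1hr RT; 665/615 nm read.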

The target is the same in assay [15]. The experiment in a line: Adrenergic beta2 receptor (ADRB2) small molecule agonists, cell-based qHTS assay (AID 1963593).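 Also: CHO cells stably overexpressing human ADRB2.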 In a few lines:
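CHO cells stably over-expressing ADRB2 were plated overnight at 37C, then dosed with compounds plus a stimulation mix containing 100uM IBMX and 25uM Ro-20-1724 for 0.5hr at room temperature. cAMP was measured by HTRF competition, 1hr.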

The target of assay [16] is D(2) dopamine receptor (Homo sapiens) (UniProt P14416). As to the kind of experiment: Dopamine D2 receptor (DRD2) small molecule agonists, cell-based qHTS assay (AID 1963594). Also: nearly all actives have a fitted effect of over 35% in size. Also: potency is read from the fitted curve at half-maximal effect. In a few lines:
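HEK293 cells stably expressing DRD2 were cultured 24 h at 37 C, then given Ro20-1724 (0.1 mM final) and compounds for 10 min at room temperature. NKH477 (200nM) was then added for 30 min. cAMP was read by HTRF.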

For assay [17] the target is unchanged. As to the kind of experiment: Dopamine D2 receptor (DRD2) small molecule antagonists, cell-based qHTS assay (AID 1963595; active = well fitted inhibition curve with a large enough effect in the signal ratio in the repeat runs, with a control signal flat; the % refers to the signal ratio). In a few lines:
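In this cell-based antagonist screen, compounds act for 10 min at room temperature before a 30 min challenge with 12 nM quinpirole and 200 nM NKH477. cAMP is quantified by HTRF competition in DRD2-HEK293 cells containing 0.1 mM Ro20-1724.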

The nature of assay [18]: cAMP Responsive Elements (CRE) small molecule agonists, cell-based qHTS assay (AID 1963590). In a few lines:
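A CRE-responsive beta-lactamase reporter in HEK 293T cells was used. Treatment ran 3 h at 37 C; detection used LiveBLAzer B/G FRET substrate for 2 h at room temperature.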

Assay [19] can be described thus: cAMP Responsive Elements (CRE) small molecule antagonists, cell-based qHTS assay (AID 1963591; active = well fitted inhibition curve with a large enough effect in the signal ratio in the repeat runs, not every such curve was filed as active; the % refers to the signal ratio). In a few lines:
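HEK293T cells carrying a CRE-driven beta-lactamase reporter receive compound and NKH477 (0.25 uM final) for 3 h. Fluorescence from LiveBLAzer B/G FRET substrate is read after 2 h at room temperature.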

A short description of assay [20]: p53 small molecule agonists, cell-based qHTS assay: qHTS cell viability counter screen (AID 1963581). Also: nearly all actives have a fitted effect of over 45% in size. In a few lines: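 Following 5 h attachment, HCT-116 p53RE-bla cells took up compound for 16 h at 37 C; the reporter was read with B/G FRET substrate (2 h RT), and viability then via CellTiter-Glo ATP luminescence.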

KiSS-1 receptor (Homo sapiens), sequence (Q969F8 whole entry, looked up): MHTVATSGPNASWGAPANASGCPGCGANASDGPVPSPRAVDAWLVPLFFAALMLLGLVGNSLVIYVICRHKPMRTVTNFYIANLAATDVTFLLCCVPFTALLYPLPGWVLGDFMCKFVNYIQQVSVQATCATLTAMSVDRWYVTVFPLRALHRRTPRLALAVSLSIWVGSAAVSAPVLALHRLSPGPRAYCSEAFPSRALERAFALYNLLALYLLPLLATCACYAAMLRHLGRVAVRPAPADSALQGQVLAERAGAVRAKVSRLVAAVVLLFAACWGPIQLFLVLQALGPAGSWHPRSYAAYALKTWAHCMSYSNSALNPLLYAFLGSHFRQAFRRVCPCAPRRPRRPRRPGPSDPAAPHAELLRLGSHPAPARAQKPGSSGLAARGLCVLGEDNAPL
D(2) dopamine receptor (Homo sapiens), sequence (P14416 whole entry, looked up): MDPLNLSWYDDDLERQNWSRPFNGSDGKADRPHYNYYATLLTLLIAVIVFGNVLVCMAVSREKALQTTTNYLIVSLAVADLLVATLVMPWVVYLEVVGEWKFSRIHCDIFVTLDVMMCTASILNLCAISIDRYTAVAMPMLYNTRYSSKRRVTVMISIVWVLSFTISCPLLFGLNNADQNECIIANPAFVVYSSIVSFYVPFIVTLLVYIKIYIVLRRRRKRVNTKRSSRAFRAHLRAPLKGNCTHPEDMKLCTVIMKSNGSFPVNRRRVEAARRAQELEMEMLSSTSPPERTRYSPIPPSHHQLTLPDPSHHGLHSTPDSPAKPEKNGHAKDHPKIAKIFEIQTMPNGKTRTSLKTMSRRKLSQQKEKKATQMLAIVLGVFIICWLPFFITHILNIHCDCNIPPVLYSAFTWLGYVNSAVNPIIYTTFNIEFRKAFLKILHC
Beta-2 adrenergic receptor (Homo sapiens), sequence (P07550 whole entry, looked up): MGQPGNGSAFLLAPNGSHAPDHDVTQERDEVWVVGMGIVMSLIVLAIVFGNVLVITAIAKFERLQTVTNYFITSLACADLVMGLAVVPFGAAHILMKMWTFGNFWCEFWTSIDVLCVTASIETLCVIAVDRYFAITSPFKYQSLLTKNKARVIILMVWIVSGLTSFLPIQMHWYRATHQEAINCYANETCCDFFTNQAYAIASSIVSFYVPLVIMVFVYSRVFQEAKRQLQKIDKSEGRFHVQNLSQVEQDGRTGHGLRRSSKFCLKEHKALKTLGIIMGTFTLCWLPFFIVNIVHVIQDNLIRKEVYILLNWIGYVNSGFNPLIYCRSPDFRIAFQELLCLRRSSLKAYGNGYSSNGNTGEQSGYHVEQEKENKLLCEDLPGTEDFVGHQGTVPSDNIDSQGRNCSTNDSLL
5-hydroxytryptamine receptor 2A (Homo sapiens), sequence (P28223 whole entry, looked up): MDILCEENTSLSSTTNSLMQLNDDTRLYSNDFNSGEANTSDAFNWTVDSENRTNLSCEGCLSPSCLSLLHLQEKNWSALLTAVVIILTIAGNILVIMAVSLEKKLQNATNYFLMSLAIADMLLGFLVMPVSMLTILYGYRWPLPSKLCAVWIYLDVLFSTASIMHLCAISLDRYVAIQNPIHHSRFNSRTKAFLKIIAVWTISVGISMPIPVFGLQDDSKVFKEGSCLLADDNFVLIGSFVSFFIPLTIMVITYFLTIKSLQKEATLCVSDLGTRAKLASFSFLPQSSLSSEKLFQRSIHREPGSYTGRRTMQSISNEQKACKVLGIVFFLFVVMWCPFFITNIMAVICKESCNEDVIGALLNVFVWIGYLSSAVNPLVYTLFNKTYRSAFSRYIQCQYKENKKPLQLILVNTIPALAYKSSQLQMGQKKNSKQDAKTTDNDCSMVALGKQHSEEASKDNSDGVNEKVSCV
Gonadotropin-releasing hormone receptor (Homo sapiens), sequence (P30968 whole entry, looked up): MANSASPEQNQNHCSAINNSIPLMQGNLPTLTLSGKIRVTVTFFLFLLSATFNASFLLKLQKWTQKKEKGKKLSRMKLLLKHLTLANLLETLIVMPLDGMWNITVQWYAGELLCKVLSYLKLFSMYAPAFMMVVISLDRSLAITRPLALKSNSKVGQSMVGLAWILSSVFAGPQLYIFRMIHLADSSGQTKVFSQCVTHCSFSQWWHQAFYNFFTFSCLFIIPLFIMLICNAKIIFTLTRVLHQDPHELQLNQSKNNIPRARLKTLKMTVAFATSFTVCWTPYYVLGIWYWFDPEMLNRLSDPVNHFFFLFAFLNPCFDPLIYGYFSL

Regarding `CC(C)CC(=O)C1C(=O)c2ccccc2C1=O`, the Potency result in assay [1], in assay [2], in assay [5], in assay [6], in assay [7] and in assay [8] was “inactive” each time. Also, the Potency result in assay [9], in [10], in assay [11], in [12], in [13] and in assay [14] was “inactive” throughout. Also, the Potency result in assay [15], in assay [16] and in [17] was “inactive” throughout. The result in [3] and in [4] was inactive.

Regarding `CCCSS/C(CCO)=C(\C)N(C=O)Cc1cnc(C)nc1N`, the Potency in [1] is 29.8 µM (active). Also, the Potency entry in assay [2], in assay [5], in assay [6], in assay [7], in [8] and in assay [10] was “inactive” in each case. Moreover, the Potency result in [11], in assay [12], in assay [13], in assay [18], in assay [19] and in [14] was “inactive” throughout. Moreover, the Potency entry in [15], in assay [16] and in assay [17] was “inactive” each time. Besides, the outcome in assay [3] and in [4] was inactive.

Consider `CCN(CC)CCOc1ccccc1C(=O)CCc1ccccc1`, for which the Potency result in assay [1], in assay [2], in assay [5], in assay [6], in assay [7] and in assay [8] was “inactive” each time. Further, the Potency entry in assay [9], in assay [11], in [13], in assay [15] and in assay [17] was “inactive” in each case. Also, the result in assay [3] and in assay [4] was inactive. Besides, the Potency in assay [10] was 1.3 µM (active); in [12], 2.31 µM (active).

Turning to `O=C1c2ccccc2S(=O)(=O)N1CCCCN1CCN(c2ncccn2)CC1`, the Potency entry in assay [1], in [2], in [5], in [6], in assay [7] and in assay [20] was “inactive” in each case. In addition, the Potency entry in [9], in assay [11], in assay [12], in [13], in assay [18] and in assay [19] was “inactive” throughout. The Potency entry in assay [14], in assay [15] and in assay [17] was “inactive” throughout. Moreover, the outcome in assay [3] and in assay [4] was inactive. For the same compound, the Potency in [16] is 2.76 µM (active).

As to `OC[C@@H](O)C(O)[C@@H](O)CO` (stereo partly drawn), the Potency result in assay [1], in assay [2], in assay [5], in assay [6], in assay [7] and in assay [8] was “inactive” in each case. Further, the Potency result in assay [9], in assay [11], in [12], in assay [13], in [18] and in assay [19] was “inactive” each time. Besides, the Potency result in [14], in [16] and in assay [17] was “inactive” throughout. Also, the result in [3] and in assay [4] was inactive.

Take `CCCCCCCCSCc1cc(C)c(O)c(CSCCCCCCCC)c1`: the Potency in assay [1] is 61.1 µM (active). The Potency entry in assay [2], in assay [5], in assay [6], in [7], in [10] and in [11] was “inactive” each time. Besides, the Potency result in assay [12], in assay [13], in assay [19], in assay [14], in assay [15] and in [16] was “inactive” throughout. For the same compound, the outcome in [3] and in [4] was inactive.

Consider `CO[C@@H]1[C@H](OC(=O)/C=C/C=C/C=C/C=C/C(=O)O)CC[C@]2(CO2)[C@H]1[C@@]1(C)O[C@@H]1CC=C(C)C`, for which, in assay [1], the Potency was 61.1 µM (active). Further, the Potency result in [2], in assay [5], in assay [6], in assay [7], in assay [8] and in assay [20] was “inactive” throughout. The Potency result in assay [10], in [12], in [13], in assay [18], in assay [14] and in assay [15] was “inactive” throughout. Moreover, the Potency entry in [16] and in assay [17] was “inactive” in each case. Also, the result in assay [3] and in assay [4] was inactive.

With `CCCCCCCCCCCCCC(=O)OCC(O)CO` (stereo not drawn), the Potency entry in assay [1], in [2], in assay [5], in assay [6], in [7] and in assay [20] was “inactive” throughout. The Potency entry in assay [9], in assay [10], in assay [12], in assay [13], in assay [19] and in assay [14] was “inactive” throughout. The Potency result in assay [16] and in assay [17] was “inactive” in each case. The outcome in assay [3] and in assay [4] was inactive.
